aSyn 5UTR inh: MLPCN primary screen, SNCA 5' untranslated region. alpha-synuclein 5'UTR reporter, inhibitor activity. inhibition, % (tested at 7.5 µM). actives 0.82% (n = 300,000); in the data active = inhibition above about 60%;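 note: H4 neuroglioblastoma cells stably carrying SNCA 5'UTR luciferase fusion; 0% = DMSO wells and 100% = positive control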
Jurkat NFkB inh: lowers PMA/ionomycin-induced NF-kB signal in Jurkat cells | PMA/ionomycin-induced NF-kB luciferase reporter, luminescence | inhibition, % at 4 µM | actives 0.53% (n = 330,000) | AID 435003; in the data active = inhibition above about 50%
Gli-Sufu antag: Gli-Sufu pathway antagonism | Sufu-KO-LIGHT fibroblasts, Gli luciferase reporter luminescence | inhibition, % at 5 µM | actives 0.74% (n = 340,000) | AID 588413;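 active = inhibition above about 55%, limit read from the data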;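 note: 0% = DMSO-treated cells and 100% = wells with medium but no cells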
KLF5 inh: kruppel-like factor 5 inhibition. DLD-1 KLF5 promoter-luciferase reporter, luminescence. inhibition, % at 5 µM. actives 0.23% (n = 290,000);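 active = inhibition above a per-plate limit of that plate's mean compound inhibition plus 3 SD, cut at about 60% in these data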;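 note: 0% = DMSO wells and 100% = LY294002 at 200 µM; higher means less KLF5 promoter-driven luciferase light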
697 NFkB inh: lowers PMA/ionomycin-induced NF-kB signal in 697 B cells. actives 0.33% (n = 330,000). 697 B-cell NF-kB luciferase reporter, 16 h. inhibition, % at 4 µM. AID 435022; in the data active = inhibition above about 35%
Mdm2-MdmX inh: human Mdm2/MdmX binding inhibition. O15151+Q00987. SaOS-2 split-luciferase Mdm2/MdmX complementation, luminescence. inhibition, % at 8 µM. actives 3% (n = 330,000). AID 485346;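 active = inhibition of at least 50% at 8 µM in the primary screen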
Mdm2-MdmX conf: confirmation of human Mdm2/MdmX interaction inhibitors. shares compounds with Mdm2-MdmX inh. Mdm2-MdmX binding, luminescent assay. inhibition, % at 8 µM. actives 55% (n = 10,000). AID 489028; in the data active = inhibition above about 40%
FLuc counter: inhibits full-length luciferase, flagging false Mdm2/MdmX hits. shares compounds with Mdm2-MdmX inh. SaOS-2 full-length luciferase counterscreen, luminescence. inhibition, % at 8 µM. actives 77% (n = 6,200). AID 504607;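 active = mean inhibition at 8 µM reaching about 37%, which flags the compound as non-specific, limit read from the data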;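 note: p53-null SaOS-2 cells with luciferase driven by a doxycycline-inducible promoter; compound on cells about two nights before reading with doxycycline added after day one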
Starred values were filed as active, the others as inactive; x = no result shown. An excerpt weighted towards active compounds, which were near 4.1% of everything screened.

SMILES	aSyn 5UTR inh	Jurkat NFkB inh	Gli-Sufu antag	KLF5 inh	697 NFkB inh	Mdm2-MdmX inh	Mdm2-MdmX conf	FLuc counter
CCc1nn(CC(=O)NCCC2=CCCCC2)c(=O)c2cc3cc(F)ccc3n12	-3	-5	0	4	3	50*	12	x
Cc1ccc(NC(=S)N/N=C/c2ccc(Cl)c([N+](=O)[O-])c2)cc1	-40	2	-16	-24	-5	41	x	x
CN(C)S(=O)(=O)c1ccc(NC(=O)c2cc(-c3cccs3)nc3ccccc23)cc1	12	-4	16	-9	6	64*	62*	53*
CC(C)N(C(=O)COC(=O)c1ccccc1C(=O)c1ccc(Cl)c([N+](=O)[O-])c1)C(C)C	4	-7	4	-13	-11	82*	23	x
COc1ccc(/C=N/NC(=O)c2[nH]c3ccc(Br)cc3c2-c2ccccc2)c(C(=O)O)c1OC	-8	12	1	3	18	-10	x	x
COc1ccc(Cc2[nH]n3c(=O)cc(C)nc3c2-c2ccccc2)cc1	9	8	-4	-10	23	39	x	x
CCc1nnc(NC(=O)[C@@H](NC(=O)c2cc(OC)cc(OC)c2)C(C)C)s1	-3	-5	-6	-7	-3	-1	x	x
COc1cc(/C=C(\C#N)c2ccccn2)ccc1OCC(=O)Nc1ccc(Br)cc1	22	5	10	17	10	100*	94*	20
CCOc1ccccc1CN1CCNC(=O)C1CC(=O)N(C)C1CCOCC1 (stereo not given)	5	7	7	3	8	15	x	x
CCOC(=O)c1c(C)[nH]c(C(=O)N/N=C/c2cc([N+](=O)[O-])ccc2O)c1C	3	-9	7	8	-177	57*	71*	55*
Cc1ccc(C(=O)N/C(=C\c2ccc(-c3cccc([N+](=O)[O-])c3)o2)C(=O)NCCCN(C)C)cc1	-16	1	17	-22	-11	39	x	x
CCc1cc2ccccc2nc1SCC(=O)Nc1cc(C)on1	36	9	0	8	-4	27	x	x
CCN(CC)C(=O)c1sc(NC(=O)C(Sc2ccccc2)c2ccccc2)c(C(=O)OC(C)C)c1C (stereo not given)	14	-2	17	-27	1	58*	1	x
O=C(COc1ccc(Cl)cc1Cl)NN=C1c2ccccc2-c2ccccc21	-16	-5	4	-13	-10	82*	20	x
Cc1cccc(NC(=O)Nc2ccc(Oc3c(F)c(F)c(F)c(F)c3F)cc2)c1	6	-11	32	17	-5	41	x	x
CCOC(=O)c1c(NC(=O)CC2Nc3cc(C)c(C)cc3NC2=O)sc(C)c1C (stereo not given)	-16	-8	-8	-36	3	14	x	x
CN(Cc1ccc(Cl)s1)C(=O)CCl	-23	16	-13	-1	23	54*	41*	52*
O=C(NC1CCCc2ccccc21)c1ccccc1 (stereo not given)	15	-5	-9	3	-2	18	x	x
COc1ccc2oc(/C=C/N(C)C)c(C(=O)c3ccc(Cl)cc3)c2c1	-3	-10	-3	-23	25	79*	26	x
Cc1cc(C)c2nc(SCC(=O)Nc3ccccc3N3CCOCC3)c(C#N)cc2c1	0	8	1	-3	4	46	x	x
Cc1ccc(-c2nn(CC(=O)NCc3cc(-c4nn(C)c(=O)c5ccccc45)ccc3C)c(=O)c3ccccc23)cc1	114*	4	10	-12	-13	97*	20	x
O=C(CSc1nnc(-c2cccc(F)c2)o1)N1CCCC1	-53	-21	14	-43	1	-3	x	x
N#CCCn1nc(-c2ccccc2)c2ccccc2c1=O	24	2	-1	-26	-15	19	x	x
O=C(COc1ccc(/C=N/NC(=O)c2cc3ccccc3o2)cc1Cl)Nc1ccccc1	101*	17	36	-29	19	97*	-100	x
c1cc2c(cc1C1CCCCC1)c1c3n2CCCNC3CCC1 (stereo not given)	87*	6	14	-28	12	98*	48*	2
SMILES	aSyn 5UTR inh	Jurkat NFkB inh	Gli-Sufu antag	KLF5 inh	697 NFkB inh	Mdm2-MdmX inh	Mdm2-MdmX conf	FLuc counter
CCCCc1ccc(NC(=O)CSc2nc(=O)n(CCN(C)C)c3c2CCC3)cc1	-18	9	19	x	-21	37	x	x
COc1ccc(/C=C2/SC(=S)N(CCCC(=O)N3CCN(C)CC3)C2=O)cc1	4	12	7	-22	18	55*	34	32
Cc1ccc2c(c1)c1c(n2CC(O)CNC(CO)(CO)CO)CCCC1 (stereo not given)	2	6	2	-1	-1	14	x	x
Cn1nc(C(=O)OCC(=O)Nc2cccc(S(=O)(=O)N3CCCC3)c2)c2ccccc2c1=O	-8	-19	-1	-12	14	17	x	x
Cc1ccc(N(CC(=O)NC(C)c2ccccc2)S(=O)(=O)c2c(C)n[nH]c2C)cc1 (stereo not given)	4	-11	0	4	-54	0	x	x
O=C(O)c1ccccc1N/N=C/c1cc(Br)cc(Br)c1O	-111	-92	-100	-53	-179	-24	x	x
COC(=O)C(CC(=O)c1ccc(Br)cc1)n1ccnc1 (stereo not given)	-40	8	x	-8	-1	99*	15	x
COc1cc(C(=O)ON=C2C3CC4CC(C3)CC2C4)cc(OC)c1OC	-14	6	-3	-19	-35	95*	27	x
CCN(CC)S(=O)(=O)c1ccc2c(c1)C(=NO)c1cc(S(=O)(=O)N(CC)CC)ccc1-2	115*	12	12	2	-22	83*	68*	24
Cc1ccc(NC(=O)c2cc(S(=O)(=O)N3CCc4ccccc43)cn2C)cc1C	27	-3	2	-6	0	55*	22	x
COc1cccc(NC(=O)CCNC(=O)N2CC(=O)Nc3ccccc32)c1	-22	-8	-15	-6	-8	-3	x	x
CCc1cc2c(SCC(=O)Nc3ccc(NC(C)=O)cc3)ncnc2s1	x	8	1	x	14	18	x	x
Cc1cccc(NC(=S)NCCC(c2ccccc2)c2ccccc2)c1	-18	2	1	-23	-12	53*	7	x
COc1ccc(/C=C/C(=O)Nc2ccc3nc4n(c(=O)c3c2)CCCC4)cc1OC	17	-4	-2	-32	-6	60*	14	x
O=C(Nc1nnc(SCc2ccc(F)cc2)s1)c1ccc2c(c1)C(=O)N(c1ccccc1Cl)C2=O	19	-10	29	-24	-17	6	x	x
